In PubChem BioAssay AID1159580 (chemical genetic matrix, 2015):
In all, about 5,500 compounds went through this assay and about 2,000 (36%) were called active. Another 18% or so got no clear call; they are omitted. Rule as the data show it: active = normalized growth mostly below about 0.91 (no sharp cut-off); inconclusive = no clear call, values can overlap the other calls; inactive = mostly above about 0.92. The list shows a part of the results.

Assay: chemical genetic growth profiling, strain panel (AID 1159580);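 also: tested at 20 µM; growth read once vehicle control cultures reached saturation at 30 °C; 1 = growth at the plate median or of vehicle wells; lower values mean less growth of the strain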
Conditions: growth OD

Measured: normalized growth

Cc1cc2cc3c(C)cc(=O)oc3c(C)c2o1
inactive: S. cerevisiae deletion strains, locus YKL009W, strain mrt4, hits give low values 0.894 | S. cerevisiae deletion strains, locus YKL068W, hits give low values 1.01 | S. cerevisiae deletion strains, locus YKL085W, strain MDH1 (second series), hits give low values 0.992 | S. cerevisiae deletion strains, locus YKL085W, strain MDH1, hits give low values 0.992 | S. cerevisiae deletion strains, locus YKL160W, strain elf1, hits give low values 0.951 | S. cerevisiae deletion strains, locus YKL190W, strain CNB1, hits give low values 0.981 | S. cerevisiae deletion strains, locus YKR001C, strain vps1, hits give low values 0.916 | S. cerevisiae deletion strains, locus YKR026C, strain gcn3, hits give low values 0.987 | S. cerevisiae deletion strains, locus YKR091W, strain srl3, hits give low values 1.01 | S. cerevisiae deletion strains, locus YLL001W, strain dnm1, hits give low values 0.993 | S. cerevisiae deletion strains, locus YLL026W, hits give low values 0.981 | S. cerevisiae deletion strains, locus YLL041C, strain sdh2, hits give low values 1.01 | S. cerevisiae deletion strains, locus YLR027C, strain aat2, hits give low values 1 | S. cerevisiae deletion strains, locus YLR039C, strain RIC1, hits give low values 0.927 | S. cerevisiae deletion strains, locus YLR058C, strain SHM2, hits give low values 0.971 | S. cerevisiae deletion strains, locus YLR102C, strain apc9, hits give low values 0.994 | S. cerevisiae deletion strains, locus YLR113W, strain HOG1, hits give low values 1.02 | S. cerevisiae deletion strains, locus YLR221C, strain rsa3, hits give low values 0.947 | S. cerevisiae deletion strains, locus YLR258W, strain gsy2, hits give low values 0.956 | S. cerevisiae deletion strains, locus YLR262C, strain YPT6 (second series), hits give low values 0.994 | S. cerevisiae deletion strains, locus YLR262C, strain YPT6, hits give low values 0.912 | S. cerevisiae deletion strains, locus YLR268W, strain sec22, hits give low values 0.898 | S. cerevisiae deletion strains, locus YLR320W, strain mms22, hits give low values 0.909 | S. cerevisiae deletion strains, locus YLR330W, strain CHS5, hits give low values 0.984 | S. cerevisiae deletion strains, locus YLR342W, strain FKS1 (second series), hits give low values 0.915 | S. cerevisiae deletion strains, locus YLR342W, strain FKS1, hits give low values 0.994 | S. cerevisiae deletion strains, locus YLR357W, strain rsc2, hits give low values 1.1 | S. cerevisiae deletion strains, locus YLR370C, strain arc18, hits give low values 0.986 | S. cerevisiae deletion strains, locus YLR371W, strain rom2, hits give low values 0.99 | S. cerevisiae deletion strains, locus YLR384C, strain iki3, hits give low values 1 | S. cerevisiae deletion strains, locus YML016C, strain PPZ1, hits give low values 0.951 | S. cerevisiae deletion strains, locus YML120C, strain ndi1, hits give low values 0.996 | S. cerevisiae deletion strains, locus YML124C, strain tub3, hits give low values 0.986 | S. cerevisiae deletion strains, locus YMR058W, strain fet3, hits give low values 0.945 | S. cerevisiae deletion strains, locus YMR078C, strain ctf18, hits give low values 0.974 | S. cerevisiae deletion strains, locus YMR129W, hits give low values 1.02 | S. cerevisiae deletion strains, locus YMR205C, strain PFK2, hits give low values 1.03 | S. cerevisiae deletion strains, locus YMR223W, strain ubp8, hits give low values 0.936 | S. cerevisiae deletion strains, locus YMR231W, strain pep5, hits give low values 1 | S. cerevisiae deletion strains, locus YMR263W, strain SAP30, hits give low values 0.908 | S. cerevisiae deletion strains, locus YMR307W, strain GAS1, hits give low values 0.887 | S. cerevisiae deletion strains, locus YNL067W, strain RPL9B, hits give low values 0.897 | S. cerevisiae deletion strains, locus YNL071W, strain lat1, hits give low values 0.931 | S. cerevisiae deletion strains, locus YNL128W, strain TEP1, hits give low values 0.975 | S. cerevisiae deletion strains, locus YNL153C, strain GIM3, hits give low values 0.918 | S. cerevisiae deletion strains, locus YNL183C, strain NPR1, hits give low values 0.924 | S. cerevisiae deletion strains, locus YNL209W, strain ssb2, hits give low values 0.981 | S. cerevisiae deletion strains, locus YNL233W, strain BNI4, hits give low values 0.885 | S. cerevisiae deletion strains, locus YNL250W, strain rad50, hits give low values 0.963 | S. cerevisiae deletion strains, locus YNL271C, strain bni1, hits give low values 0.964 | S. cerevisiae deletion strains, locus YNL298W, strain CLA4, hits give low values 0.941 | S. cerevisiae deletion strains, locus YNL322C, strain KRE1 (second series), hits give low values 1 | S. cerevisiae deletion strains, locus YNL322C, strain KRE1, hits give low values 0.993 | S. cerevisiae deletion strains, locus YNR049C, strain mso1, hits give low values 1.01 | S. cerevisiae deletion strains, locus YNR052C, strain pop2, hits give low values 0.98 | S. cerevisiae deletion strains, locus YOL006C, strain TOP1, hits give low values 0.585 | S. cerevisiae deletion strains, locus YOL012C, strain htz1 0.819 | S. cerevisiae deletion strains, locus YOL147C, strain pex11, hits give low values 0.986 | S. cerevisiae deletion strains, locus YOR001W, strain rrp6, hits give low values 0.972 | S. cerevisiae deletion strains, locus YOR061W, strain CKA2, hits give low values 0.97 | S. cerevisiae deletion strains, locus YOR069W, strain VPS5, hits give low values 0.974 | S. cerevisiae deletion strains, locus YOR070C, strain gyp1, hits give low values 0.979 | S. cerevisiae deletion strains, locus YOR080W, strain dia2, hits give low values 1 | S. cerevisiae deletion strains, locus YOR083W, strain WHI5, hits give low values 0.941 | S. cerevisiae deletion strains, locus YOR106W, strain vam3, hits give low values 0.98 | S. cerevisiae deletion strains, locus YOR136W, strain idh2, hits give low values 0.969 | S. cerevisiae deletion strains, locus YOR144C, strain elg1, hits give low values 0.979 | S. cerevisiae deletion strains, locus YOR184W, strain ser1, hits give low values 0.875 | S. cerevisiae deletion strains, locus YOR231W, strain MKK1, hits give low values 0.926 | S. cerevisiae deletion strains, locus YOR265W, strain rbl2, hits give low values 0.995 | S. cerevisiae deletion strains, locus YOR270C, strain vph1, hits give low values 0.872 | S. cerevisiae deletion strains, locus YOR290C, strain snf2, hits give low values 0.949 | S. cerevisiae deletion strains, locus YOR316C, strain cot1, hits give low values 0.989 | S. cerevisiae deletion strains, locus YPL051W, strain arl3, hits give low values 0.982 | S. cerevisiae deletion strains, locus YPL055C, strain LGE1, hits give low values 0.88 | S. cerevisiae deletion strains, locus YPL078C, strain atp4, hits give low values 0.976 | S. cerevisiae deletion strains, locus YPL106C, strain sse1, hits give low values 0.92 | S. cerevisiae deletion strains, locus YPL240C, strain hsp82, hits give low values 0.994 | S. cerevisiae deletion strains, locus YPL241C, strain CIN2, hits give low values 0.985 | S. cerevisiae deletion strains, locus YPL256C, strain CLN2, hits give low values 0.993 | S. cerevisiae deletion strains, locus YPR119W, strain clb2, hits give low values 0.987 | S. cerevisiae deletion strains, locus YPR141C, strain kar3, hits give low values 0.996 | S. cerevisiae deletion strains, locus YPR163C, strain tif3, hits give low values 0.969 | S. cerevisiae deletion strains, locus YPR167C, strain met16, hits give low values 0.983 | S. cerevisiae deletion strains, strain wtn01, hits give low values 0.931 | S. cerevisiae strains, strain wild type, hits give low values 0.964
active: S. cerevisiae deletion strains, locus YLR418C, strain cdc73, hits give low values 0.83 | S. cerevisiae deletion strains, locus YML032C, strain rad52, hits give low values 0.8 | S. cerevisiae deletion strains, locus YMR125W, strain sto1, hits give low values 1.11 [resistant] | S. cerevisiae deletion strains, locus YNL248C, strain rpa49, hits give low values 0.861 | S. cerevisiae deletion strains, locus YNL307C, strain MCK1, hits give low values 0.905
